HGIII-sPLA2 inh = human group III sPLA2 inhibitors, primary screen, biochemical, QFRET, BODIPY PC-A2 liposome substrate. Group 3 secretory phospholipase A2 (Homo sapiens), Q9NZ20. QFRET BODIPY PC-A2 liposome hydrolysis, fluorescence. inhibition, % at 12.2 µM. 370,000 tested, 0.56% active. AID 743126, 2013;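 active means inhibition above mean plus 3 SD of compounds lying within the high and low control bounds, cut at about 19% in these data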;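 further: 0% = median of test compound wells and 100% = no enzyme DMSO wells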
ADAM17 inh = ADAM17 inhibitors, primary screen, biochemical, QFRET | 370,000 tested, 0.83% active | AID 720648, 2013 | inhibition, % at 6.95 µM | Disintegrin and metalloproteinase domain-containing protein 17 (Homo sapiens), P78536 | recombinant ADAM17, EDANS/DABCYL FRET peptide cleavage;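 active means inhibition above the mean of compounds lying between control limits plus 3 SD, set per campaign, cut at about 8.5% in these data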;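 further: 0% = DMSO-only wells as the low control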
KLK7 zymogen act = proKLK7 zymogen activators, primary screen, biochemical, fluorescence intensity; Kallikrein-7 (Homo sapiens), P49862; purified proKLK7, EDANS-DABCYL substrate fluorescence; 100% is mature enzyme control, 0% vehicle; activation, % at 7 µM; 370,000 tested, 0.9% active;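 active means activation above the mean of all tested compounds plus 3 SD, computed per campaign excluding outliers beyond control limits, cut at about 13% in these data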
ADAM10 inh = human ADAM10 inhibitors, primary screen, biochemical, QFRET, HTS. 370,000 tested, 0.62% active. Disintegrin and metalloproteinase domain-containing protein 10 (Homo sapiens), O14672. inhibition, % at 7 µM. recombinant ADAM10, EDANS/DABCYL FRET peptide cleavage, 3 h;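 active means inhibition above a per-campaign cutoff equal to the mean of compounds falling between control-based bounds plus 3 SD, cut at about 20% in these data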;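 further: 0% = DMSO wells while the 100% control is not disclosed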
PLCb3 inh = human PLC-beta3 inhibitors, primary screen, biochemical, fluorescence | inhibition, % at 12.2 µM | 1-phosphatidylinositol 4,5-bisphosphate phosphodiesterase beta-3 (Homo sapiens), Q01970 | AID 720704, 2013 | Purified PLC-beta3, fluorogenic substrate | 370,000 tested, 0.18% active; in the data active means inhibition above about 11%;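 further: 0% = median of compound wells on plate and 100% = full blocker control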
Target sequence (Q01970 whole entry, looked up): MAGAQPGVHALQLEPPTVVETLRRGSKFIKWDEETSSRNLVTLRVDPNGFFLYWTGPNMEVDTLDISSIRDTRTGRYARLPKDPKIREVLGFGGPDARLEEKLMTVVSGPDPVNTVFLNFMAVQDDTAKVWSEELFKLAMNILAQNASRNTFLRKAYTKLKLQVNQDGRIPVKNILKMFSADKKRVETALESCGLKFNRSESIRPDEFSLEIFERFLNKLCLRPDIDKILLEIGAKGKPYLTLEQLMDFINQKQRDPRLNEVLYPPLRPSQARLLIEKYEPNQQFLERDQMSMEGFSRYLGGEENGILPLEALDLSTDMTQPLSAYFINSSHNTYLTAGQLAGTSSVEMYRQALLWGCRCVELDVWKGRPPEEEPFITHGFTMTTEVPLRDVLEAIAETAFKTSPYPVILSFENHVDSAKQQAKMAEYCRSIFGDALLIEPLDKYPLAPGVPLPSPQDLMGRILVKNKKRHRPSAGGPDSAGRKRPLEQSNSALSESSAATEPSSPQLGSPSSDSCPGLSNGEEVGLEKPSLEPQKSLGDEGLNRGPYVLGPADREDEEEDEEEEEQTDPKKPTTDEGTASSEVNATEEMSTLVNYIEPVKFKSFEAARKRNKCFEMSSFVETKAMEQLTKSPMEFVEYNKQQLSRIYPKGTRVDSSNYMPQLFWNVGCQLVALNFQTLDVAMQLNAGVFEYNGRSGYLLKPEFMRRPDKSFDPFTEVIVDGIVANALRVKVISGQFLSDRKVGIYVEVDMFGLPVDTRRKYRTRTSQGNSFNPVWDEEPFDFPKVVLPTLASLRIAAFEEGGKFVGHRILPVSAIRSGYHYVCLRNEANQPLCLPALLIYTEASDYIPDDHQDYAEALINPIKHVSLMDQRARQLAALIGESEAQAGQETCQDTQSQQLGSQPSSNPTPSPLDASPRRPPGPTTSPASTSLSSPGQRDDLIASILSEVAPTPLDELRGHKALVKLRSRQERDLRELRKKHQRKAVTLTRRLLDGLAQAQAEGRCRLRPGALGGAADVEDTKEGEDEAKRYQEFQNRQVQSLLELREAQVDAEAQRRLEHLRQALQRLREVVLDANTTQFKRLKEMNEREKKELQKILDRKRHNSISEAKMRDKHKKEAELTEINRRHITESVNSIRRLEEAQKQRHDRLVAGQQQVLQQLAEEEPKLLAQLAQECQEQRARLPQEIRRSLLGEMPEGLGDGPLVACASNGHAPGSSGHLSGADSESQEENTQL
PLC-gamma1 inh = PLC-gamma1 enzyme inhibitors, primary screen, biochemical, fluorescence, purified enzyme | 1-phosphatidylinositol 4,5-bisphosphate phosphodiesterase gamma-1 (Homo sapiens), P19174 | fluorogenic substrate | inhibition, % at 12.2 µM | 370,000 tested, 0.84% active | AID 720700, 2013; in the data active means inhibition above about 9.5%
ADAM10 counter = ADAM10 inhibitors, counter-screen for ADAM17 exosite inhibitor project, biochemical, FRET, human ADAM10; shares compounds with ADAM17 inh; recombinant ADAM10, EDANS/DABCYL FRET peptide cleavage, 3 h; 2,900 tested, 47% active; inhibition, % at 6.95 µM;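 active means mean inhibition over the triplicate runs exceeds the activity threshold set in the earlier primary screen, cut at about 20% in these data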;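 further: 0% = DMSO wells and 100% = marimastat wells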
ADAM17 confirm = ADAM17 inhibitors, hit retest, confirmation, biochemical, QFRET peptide cleavage; recombinant ADAM17, EDANS/DABCYL QFRET peptide cleavage; shares compounds with ADAM17 inh; inhibition, % at 6.95 µM; 2,900 tested, 65% active; AID 743257, 2014;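 active means mean inhibition across replicates above the hit cutoff set in the primary screen, cut at about 8.5% in these data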;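 further: 0% = DMSO wells and 100% = marimastat wells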
* = called active by the depositor. Most compounds without a hit are left out; they make up all but 3.4% or so of the library.

How did Cc1ccc(-n2c(COc3ccccc3)nnc2SCC(=O)Nc2ccccc2-c2ccccc2)cc1 do in these assays?
HGIII-sPLA2 inh: -21.9; ADAM17 inh: 8.9*; KLK7 zymogen act: 0.8; ADAM10 inh: 16.1; PLCb3 inh: 3.4; PLC-gamma1 inh: 2.1; ADAM10 counter: 31.7*; ADAM17 confirm: 15.8*

What do the screens show for `CCCOC(=O)c1ccc(Oc2cn[nH]c2-c2ccc(OCC)cc2O)cc1`?
HGIII-sPLA2 inh: -51.7; ADAM17 inh: 9.8*; KLK7 zymogen act: 0.4; ADAM10 inh: 7.6; PLCb3 inh: 2.5; PLC-gamma1 inh: -0.4; ADAM10 counter: 17.2; ADAM17 confirm: 12.1*

What do the screens show for `NC(=O)c1cccn1-c1ncc(C(F)(F)F)cc1Cl`?
HGIII-sPLA2 inh: -2.6; ADAM17 inh: 1.1; KLK7 zymogen act: 0.3; ADAM10 inh: -3.1; PLCb3 inh: 2.2; PLC-gamma1 inh: -0.4

What do the screens show for `C=CC[C@H](CC(=O)N[C@H](CO)Cc1ccccc1)C(=O)N[C@H](COC(=O)[C@H](CC=C)CC(=O)OC(C)(C)C)Cc1c[nH]c2ccccc12`?
HGIII-sPLA2 inh: -88.3; ADAM17 inh: 11.4*; KLK7 zymogen act: -0.3; ADAM10 inh: 17.6; PLCb3 inh: 3.3; PLC-gamma1 inh: -0.7; ADAM10 counter: 26.2*; ADAM17 confirm: 12.8*

Results for COC(=O)[C@]12C[C@H](CC(=O)N3CCOCC3)C(=O)N(Cc3ccco3)C1=C[C@H](C(C)C)O[C@@H]2C1CC1 ?
HGIII-sPLA2 inh: 3.1; ADAM17 inh: -0.7; KLK7 zymogen act: 0.0; ADAM10 inh: -0.8; PLCb3 inh: -0.3; PLC-gamma1 inh: 2.2

How did CC1(C(=O)NS(=O)(=O)c2cccc(Cl)c2)CCN1C(=O)Cc1ccc(-c2ccccc2)cc1 (configuration not stated) do in these assays?
HGIII-sPLA2 inh: -52.8; ADAM17 inh: 9.0*; KLK7 zymogen act: 0.0; ADAM10 inh: 3.0; PLCb3 inh: -5.4; PLC-gamma1 inh: -2.5; ADAM10 counter: 7.8; ADAM17 confirm: 5.5

What do the screens show for `Cn1c(=O)c2[nH]c(SCC(=O)NCCc3ccc(F)cc3)nc2n(C)c1=O`?
HGIII-sPLA2 inh: 0.5; ADAM17 inh: -0.3; KLK7 zymogen act: 0.2; ADAM10 inh: -5.3; PLCb3 inh: -0.9; PLC-gamma1 inh: 0.1

Results for CC(Oc1ccc(Cl)cc1Cl)c1ccnc(N)n1 (configuration not stated) ?
HGIII-sPLA2 inh: 7.6; ADAM17 inh: 9.2*; KLK7 zymogen act: -0.2; ADAM10 inh: 16.3; PLCb3 inh: 2.6; PLC-gamma1 inh: 3.8; ADAM10 counter: 2.2; ADAM17 confirm: 3.4

What do the screens show for `Cc1cccc(-c2cccc3c4c([nH]c23)[C@@H]2C[C@H](N(C)C(=O)NC3CCCCC3)[C@H]([C@H](C)O)C(=O)N2CC4)c1`?
HGIII-sPLA2 inh: -31.1; ADAM17 inh: -22.6; KLK7 zymogen act: -2.3; ADAM10 inh: -60.5; PLCb3 inh: -43.6; PLC-gamma1 inh: -31.3

Results for CCOC(=O)N1CCN(C(=O)C[C@H]2C[C@@]3(C(=O)OCC)CCCC4=C3N(CCC4)C2=O)CC1 ?
HGIII-sPLA2 inh: 4.4; ADAM17 inh: -1.2; KLK7 zymogen act: 0.7; ADAM10 inh: 2.7; PLCb3 inh: 0.1; PLC-gamma1 inh: -0.8

How did CCN1C(=O)[C@@H]2[C@@H](c3ccc(-c4cccc(Cl)c4)c(OC)c3)N3CCCC[C@@]3(C(=O)OC)[C@@H]2C1=O do in these assays?
HGIII-sPLA2 inh: 0.4; ADAM17 inh: 9.9*; KLK7 zymogen act: 0.3; ADAM10 inh: 13.3; PLCb3 inh: 4.6; PLC-gamma1 inh: 6.1; ADAM10 counter: 20.3*; ADAM17 confirm: 16.1*

How did CCOC(=O)c1cnn(-c2ccccc2)c1N do in these assays?
HGIII-sPLA2 inh: -2.8; ADAM17 inh: 0.5; KLK7 zymogen act: 0.5; ADAM10 inh: 2.5; PLCb3 inh: 0.8; PLC-gamma1 inh: 2.5

Results for Cc1cn(CCC(=O)Nc2ccccc2N2CCOCC2)c2ccccc12 ?
HGIII-sPLA2 inh: -28.4; ADAM17 inh: 8.9*; KLK7 zymogen act: -0.4; ADAM10 inh: 8.9; PLCb3 inh: 4.8; PLC-gamma1 inh: 8.7; ADAM10 counter: 24.8*; ADAM17 confirm: 12.0*

How did O=C(/C=C/c1cccs1)Nc1ccc(N2CCOCC2)c(S(=O)(=O)Nc2ccccc2Cl)c1 do in these assays?
HGIII-sPLA2 inh: -15.7; ADAM17 inh: 10.7*; KLK7 zymogen act: -4.1; ADAM10 inh: 19.7; PLCb3 inh: -45.2; PLC-gamma1 inh: -39.2; ADAM10 counter: 1.7; ADAM17 confirm: 5.7

How did C=CC[C@@H](CC(=O)N[C@@H](CO)Cc1ccccc1)C(=O)N[C@H](COC(=O)[C@H](CC=C)CC(=O)OC(C)(C)C)Cc1c[nH]c2ccccc12 do in these assays?
HGIII-sPLA2 inh: -68.1; ADAM17 inh: 9.9*; KLK7 zymogen act: 0.7; ADAM10 inh: 17.9; PLCb3 inh: 3.3; PLC-gamma1 inh: 6.4; ADAM10 counter: 44.2*; ADAM17 confirm: 22.9*

What do the screens show for `O=C(NC1CC[C@@]23CCCN2C(=O)CCC[C@H]3C1)c1ccccc1` (some centres not stated)?
HGIII-sPLA2 inh: 2.2; ADAM17 inh: -1.6; ADAM10 inh: -0.5; PLCb3 inh: -1.6; PLC-gamma1 inh: -0.4

What do the screens show for `O=C(NC1CCCCN(Cc2cccc(F)c2)C1=O)c1ccc(-c2ccccc2)cc1` (configuration not stated)?
HGIII-sPLA2 inh: -0.2; ADAM17 inh: 2.7; KLK7 zymogen act: 0.3; ADAM10 inh: 7.3; PLCb3 inh: -1.7; PLC-gamma1 inh: 1.4

What do the screens show for `COC(=O)[C@]12C[C@H](CC(=O)N3CCCCC3)C(=O)N(CCc3ccc(OC)c(OC)c3)C1=C[C@H](C1CCCC1)O[C@@H]2C`?
HGIII-sPLA2 inh: -3.1; ADAM17 inh: 2.6; KLK7 zymogen act: 0.7; ADAM10 inh: 6.4; PLCb3 inh: 6.3; PLC-gamma1 inh: 0.2

What do the screens show for `C=CC[C@@H](CC(=O)N[C@H](CO)Cc1ccccc1)C(=O)N[C@H](COC(=O)[C@@H](CC=C)CC(=O)OC(C)(C)C)Cc1ccccc1`?
HGIII-sPLA2 inh: -49.1; ADAM17 inh: 9.6*; KLK7 zymogen act: 0.6; ADAM10 inh: 10.5; PLCb3 inh: -3.2; PLC-gamma1 inh: 3.5; ADAM10 counter: 19.2; ADAM17 confirm: 8.3

Source: PubChem BioAssay (The Scripps Research Institute Molecular Screening Center)
